# Rab9 promoter act: activators of Rab9 promoter. AID 485297. 320,000 compounds, 2.8% hits. Huh7 Rab9 promoter-luciferase reporter, luminescence, 24 h. Potency, µM (doses to about 9.22 µM), for inactives: at the highest dose activation, negative = inhibition, actives largely listed as activators; note: % of control where 0% means no effect; nearly all actives have a fitted effect of over 60% in size
#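 Using Huh7 cells stably transfected with Rab9 promoter–luciferase, compounds were incubated 24 h at 37 °C, 5% CO2; luciferase luminescence was read 10 min after reagent addition.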
# NPC1 promoter act: activates the NPC1 promoter | AID 485313 | Potency, µM (doses to about 9.22 µM), inactives show at the highest dose activation, most hits filed as activators | 320,000 compounds, 2.4% hits | Huh7 NPC1 promoter luciferase reporter, 24 h; note: % of control where 0% means no effect; nearly all actives have a fitted effect of over 60% in size
#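 Huh7 reporter cells (NPC1 promoter driving luciferase) are dosed with compound for 24 h at 37 °C, 5% CO2; luciferase detection reagent is then added and luminescence measured after 10 min at ambient temperature.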
# SMN2 splice enh: enhancers of SMN2 splice variant expression. HEK293 SMN2-luciferase splicing reporter, luminescence, 30-36 h. Potency, µM (doses to about 46.1 µM), for the others: top-dose activity change, positive = activation, hits mostly activators. 210,000 compounds, 2.8% hits. AID 1458; note: % of control where 0% means no effect; nearly all actives have a fitted effect of over 55% in size
#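 HEK293 cells carry an SMN2 minigene-luciferase reporter in which exon 7 inclusion puts luciferase in frame. Cells were seeded at 2000 cells/well, attached for 10-12 hours, then exposed to compounds for 30-36 hours at 37C before ONE-Glo luminescence.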
# ELG1 genotox: induces genotoxicity in HEK293T cells with luciferase-tagged ELG1 | HEK293T ELG1-luciferase reporter, luminescence, 16 h | Potency, µM (series often up to 46 µM), without a hit: at the highest dose activity change, positive = activation, usual class: activators | 330,000 compounds, 1.3% hits | AID 504466; note: % of control where 0% means no effect; nearly all actives have a fitted effect of over 60% in size
#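 Luminescence read-out: rising ELG1-luciferase signal, reflecting elevated ELG1 protein under genetic stress, flags genotoxic compounds. Cells were treated for 16 hr at 37 °C before ONE-Glo detection.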
# FLuc counter: counter-screen for miR-21 project: firefly luciferase inhibitors or activators. purified FLuc, Km substrates, luminescence inhibition. 360,000 compounds, 6.9% hits. P08659. Potency, µM (highest dose often 57.5 µM), for inactives: at the top dose activity change, negative = inhibition, hits mostly inhibitors. AID 588342;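 note: plate controls were vehicle for no effect and reference inhibitor for full effect; nearly all actives have a fitted effect of over 55% in size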
# Target sequence (P08659 whole entry, looked up): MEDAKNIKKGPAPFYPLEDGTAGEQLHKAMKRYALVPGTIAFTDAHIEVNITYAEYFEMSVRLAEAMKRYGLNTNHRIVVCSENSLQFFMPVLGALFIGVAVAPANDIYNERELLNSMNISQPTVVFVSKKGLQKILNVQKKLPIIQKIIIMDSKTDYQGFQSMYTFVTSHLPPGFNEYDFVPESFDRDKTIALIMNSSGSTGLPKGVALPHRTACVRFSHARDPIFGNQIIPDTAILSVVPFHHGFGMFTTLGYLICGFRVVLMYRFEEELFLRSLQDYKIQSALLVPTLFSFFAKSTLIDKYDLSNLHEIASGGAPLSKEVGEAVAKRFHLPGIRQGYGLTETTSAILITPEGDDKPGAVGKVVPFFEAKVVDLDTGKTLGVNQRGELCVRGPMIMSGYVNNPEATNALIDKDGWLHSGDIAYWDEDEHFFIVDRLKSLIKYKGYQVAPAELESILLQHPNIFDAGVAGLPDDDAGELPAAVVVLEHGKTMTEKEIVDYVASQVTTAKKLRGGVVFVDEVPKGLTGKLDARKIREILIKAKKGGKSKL
#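 Biochemical qHTS of compounds, final roughly 60 µM downward over six points, against 10 nM purified firefly luciferase using Km concentrations of substrates (10 uM D-luciferin, 10 uM ATP) in Tris acetate pH 7.5 buffer; luminescence output.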
# * hit, by the source's call; ? = inconclusive; · = not tested or not shown; [ ] = another dose, or the depositor's remark. A selection: hits, their analogues and other compounds. The true share with any hit is near 7.4%. Calls come from the whole dose curve; as a rule, active = well fitted curve in the direction sought with a large enough effect; inconclusive = small, poorly fitted or top-dose-only effect, or another doubt; inactive = no such curve, though single readings can be large; an effect the other way counts as inactive or inconclusive. Potency is the fitted concentration of half-maximal effect.
SMILES,Rab9 promoter act,NPC1 promoter act,SMN2 splice enh,ELG1 genotox,FLuc counter
CCO[C@H]1OC(C(=O)NC2CC2)=C[C@@H](c2csc3ccccc23)[C@@H]1CCCO,0.0%,-2.4%,·,-3.6%,-1.4%
COc1ccc(CCCNC(=O)C2CCC(=O)N(CC3CCCCC3)C2)cc1 (stereo not given),10.1%,-8.5%,·,-10.3%,4.8%
O=[N+]([O-])c1cccc(-c2ccc(C(=S)N3CCOCC3)o2)c1,1.12µM*,2.82µM*,11.2µM*,?,3.01µM*
CC1=Nc2cc(Cl)ccc2Oc2ccccc21,1.0%,-2.3%,·,-1.2%,-15.6%
CC(=O)Nc1ccc(S(=O)(=O)NC2CC3CCC2C3)cc1 (stereo not given),-0.5%,-0.3%,·,-5.5%,0.0%
O=C(NCCO)C(=O)NCC(c1ccc2c(c1)OCO2)N1CCOCC1 (stereo not given),·,·,·,·,-1.6%
O=C(CSc1ccccn1)c1ccc(F)cc1,?,?,23.1%,?,19µM*
COc1ccc(-c2nc(C)c(CCNC(=O)c3cccs3)s2)cc1OC,·,·,·,·,16.9µM*
O=C(NC1CCCC1)c1cc(-c2cccc(Cl)c2)on1,2.82µM*,2.82µM*,·,18.3µM*,15.1µM*
CC(=O)c1c(C)[nH]c(C(=O)Nc2ccc(C)cc2Br)c1C,0.891µM*,3.55µM*,·,?,?
CCOC(=O)Cc1csc(NC(=O)c2c(-c3c(Cl)cccc3Cl)noc2C)n1,-2.9%,-6.2%,3.9%,-1.0%,3.7%
COc1cccc(-c2nnc(NC(=O)c3ccccc3Br)o2)c1,0.5%,0.2%,·,-9.3%,-13.0%
O=c1c2ccccc2nc(COc2ccccc2)n1/N=C/c1ccc(O)c(O)c1,-20.3%,-5.9%,·,-6.3%,26.9µM*
O=[N+]([O-])c1ccc(N/N=C/c2cccc(O)c2)cc1,28.3%,2.9%,·,?,23.9µM*
O=c1c(Cl)c(NCc2ccccc2Cl)cnn1C12CC3CC(CC(C3)C1)C2,-4.0%,-3.7%,-51.2%,1.1%,12µM*
O=S(=O)(Nc1ccc(-c2nc3cccnc3s2)cc1)c1cccs1,26.8%,28.4%,?,?,-14.8%
CN(C)/C=C1\Oc2ccc3ccccc3c2C1=O,?,3.16µM*,17.8µM*,14.4%,16.9µM*
Cc1ccc(/C=N/NC(=O)c2ccncc2)o1,-8.0%,0.8%,-17.4%,-0.3%,-0.3%
CSCCC(NC(=O)c1ccccc1)C(=O)NCc1ccco1 (stereo not given),-4.3%,0.0%,12.9%,-0.2%,1.8%
COc1ccc(C(=O)NCCSc2ccccn2)cc1,0.398µM*,0.708µM*,2.82µM*,1.03µM*,2.13µM*
Cc1cccc(-c2noc(C3CCCCC3)n2)c1,·,·,24.5%,·,3.01µM*
CCc1ccc(C(=O)Nc2cc(C)ccc2F)s1,23.4%,0.1%,?,21.5%,19µM*
O=[N+]([O-])c1ccc(N/N=C/c2cccc(O)c2O)cc1,1.0%,-3.4%,·,11.6µM*,16.9µM*
COc1ccc(CNCCC2(Cc3ccccc3)CC(C)N(C)CC2C)cc1OC (stereo not given),-7.3%,-0.4%,·,7.6%,1.7%
CCc1cnc2c(c1SCCC(C)C)c(=O)n(C)c(=O)n2C,·,·,·,·,-12.7%
SMILES,Rab9 promoter act,NPC1 promoter act,SMN2 splice enh,ELG1 genotox,FLuc counter
N#Cc1nc(/C=C/c2ccc(F)cc2)oc1N1CCCCCC1,·,·,-0.8%,·,-10.2%
O=C(CSc1nc2ccc(Cl)cc2[nH]1)c1cccs1,27.8%,12.4%,·,16.3%,13.5µM*
c1ccc(Oc2cccc(OCCn3cncn3)c2)cc1,6.3%,0.1%,-0.1%,10.5%,?
COc1ccc(/C=C/C(=O)/C=C/c2ccc(OC)cc2OC)c(OC)c1,·,·,0.2%,·,·
Cc1cc(C)nc(SCC(=O)N/N=C/c2cc(C)n(-c3ccccc3C)c2C)n1,-1.3%,-0.3%,-14.0%,-1.2%,16.9µM*
Clc1ccc(-c2ccccc2)cn1,-1.1%,-1.0%,·,4.9%,-13.7%
CCOc1ccccc1-c1cc(C(=O)N/N=C/c2ccc(O)c(OC)c2)c2ccccc2n1,2.8%,0.3%,25.1µM*,-14.0%,-4.7%
CCS(=O)(=O)n1nc(-c2ccc(Cl)cc2)nc1SCc1ccccc1,?,28.8%,14.1µM*,16.8%,15.1µM*
CCS(=O)(=O)c1ccccc1C(=O)N1CCN(c2nc3ccccc3s2)CC1,·,·,·,·,-4.3%
